Results from PubChem BioAssay AID1022 (Emory University Molecular Libraries Screening Center, 2008).
Among all 220,000 compounds or so, about 3,300 (1.5%) were called active. This excerpt belongs to a sample that is enriched for actives. A number with no mark means an inactive call.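 How the source made its calls: active means compounds that cut the protein-peptide binding signal by more than 50% relative to plate controls in a single-dose test; inactive means the rest.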

target: Induced myeloid leukemia cell differentiation protein Mcl-1 (Homo sapiens) (UniProt Q07820); assay: Mcl-1/Noxa binding inhibitors, primary screen, biochemical, TR-FRET, 1536-well (AID 1022); details: TR-FRET Mcl-1/Noxa peptide binding, 2 h; at 21.7 µM; hits give high values;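 further: His-tagged Mcl-1 with rhodamine Noxa BH3 peptide and terbium anti-His antibody; 0% = Mcl-1 plus Noxa peptide wells and 100% = peptide-only wells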
Sequence (Q07820 whole entry, looked up): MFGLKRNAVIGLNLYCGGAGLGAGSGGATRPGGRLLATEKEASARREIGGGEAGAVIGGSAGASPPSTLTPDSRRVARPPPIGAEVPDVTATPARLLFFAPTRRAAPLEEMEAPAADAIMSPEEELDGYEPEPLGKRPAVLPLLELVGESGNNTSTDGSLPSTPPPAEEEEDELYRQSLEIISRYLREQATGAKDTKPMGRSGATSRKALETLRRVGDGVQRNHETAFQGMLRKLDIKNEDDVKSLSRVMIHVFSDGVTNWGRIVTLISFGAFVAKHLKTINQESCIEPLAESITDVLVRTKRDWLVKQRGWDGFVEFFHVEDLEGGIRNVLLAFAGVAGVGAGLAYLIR

Question: For `Cc1cc(/C=C2/C(=O)NC(=O)N(Cc3ccco3)C2=O)c(C)n1-c1ccc(C(=O)O)cc1`, which inhibition is on record?
Answer: 27.4%

Question: How did the inhibition turn out when `O=C1NC(=O)N(Cc2ccco2)C(=O)/C1=C\c1cccn1CCOc1ccccc1` was run?
Answer: 3.37%

Question: How did the inhibition turn out when `CCCCCCCCCCCCn1ccc(=N)cc1` was run?
Answer: 2.41%

Question: With `O=C1NC(=O)N(Cc2ccco2)C(=O)/C1=C\c1ccc(-c2ccc(F)cc2)o1` as the compound, how does the inhibition read?
Answer: 69.5% (active)

Question: Which inhibition does the source give for `CCCCC(=O)N/N=C/c1c(O)n(-c2ccccc2)c(=O)[nH]c1=O` here?
Answer: -147%

Question: For `O=C1NC(=O)N(CCc2ccc(F)cc2)C(=O)/C1=C/C=C/c1ccccc1`, which inhibition is on record?
Answer: 6.31%

Question: `CSc1ccc(C(=O)C2CCCN(Cc3ccn[nH]3)C2)cc1` (stereo not given) was tested. Which inhibition did it give?
Answer: 16.2%

Question: For `CN(C)CC1CCCCC1=O` (stereo not given), which inhibition is on record?
Answer: 21.8%

Question: `O=C(O)CCn1cc(C=C2C(=O)NC(=S)NC2=O)c(-c2cccc(Br)c2)n1` was tested. Which inhibition did it give?
Answer: 93.9% (active)

Question: With `COc1cccc(CN2CCCC(C(=O)c3ccccc3SC)C2)c1O` (stereo not given) as the compound, how does the inhibition read?
Answer: 16.2%

Question: Which inhibition does the source give for `CCOc1cccc(=NC2CCCCC2)c2c(C)[nH]c(C)c12` here?
Answer: 23.3%

Question: With `Cc1ccc(-n2c(O)c(C=NCC3CCCO3)c(=O)[nH]c2=O)c(C)c1` (stereo not given) as the compound, how does the inhibition read?
Answer: -16.8%

Question: `Cc1cccc(N2C(=O)NC(=O)/C(=C\c3cnn(-c4ccccc4)c3)C2=O)c1` was tested. Which inhibition did it give?
Answer: 29.4%

Question: Which inhibition does the source give for `c1cc2c(cc1[C@H]1OC[C@H]3[C@@H]1CO[C@@H]3c1ccc3c(c1)OCO3)OCO2` here?
Answer: 1.72%

Question: For `COc1cccc(N2C(=O)NC(=O)/C(=C\c3ccc([N+](=O)[O-])s3)C2=O)c1`, which inhibition is on record?
Answer: 59.7% (active)

Question: Which inhibition does the source give for `CNC(=O)O/N=C(\N)Cc1csc2ccccc12` here?
Answer: -19.1%

Question: `O=C1NC(=O)N(c2ccc(F)cc2)C(=O)/C1=C/c1ccc2c(c1)CCCN2Cc1ccccc1` was tested. Which inhibition did it give?
Answer: 67.7% (active)

Question: For `O=c1[nH]c(=O)n(CCc2ccccc2)c(O)c1/C=N/N1CCOCC1`, which inhibition is on record?
Answer: 6.09%

Question: Which inhibition does the source give for `O=C1NC(=O)N(c2ccccc2)C(=O)/C1=C/c1ccc([N+](=O)[O-])s1` here?
Answer: 45.5%

Question: With `Cc1c(C(=O)O)cccc1-n1c(C)cc(/C=C2\C(=O)NC(=O)N(c3ccc4c(c3)OCO4)C2=O)c1C` as the compound, how does the inhibition read?
Answer: 14.7%
